Results from PubChem BioAssay (NCI).
The panel holds about 83,000 compounds, 20% with a hit somewhere; the sample as a whole holds those more often.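 Assay: single dose, 48 h. Readout: percent growth (0 = no net growth; negative = cell death). Active: <10.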 Calls of active or inactive are those of the source.

Columns and labels:
Assay in all cases: NCI-60 one-dose screen, 48 h (100 = growth as untreated, 0 = no growth, -100 = all killed)
Conditions in all cases: 10 µM unless noted
[1] = test system: SK-MEL-2 melanoma
[2] = test system: EKVX NSCLC
[3] = test system: SN12C renal
[4] = test system: UO-31 renal
[5] = test system: TK-10 renal
[6] = test system: ACHN renal
[7] = test system: CAKI-1 renal
[8] = test system: A498 renal
[9] = test system: MOLT-4 leukemia
[10] = test system: CCRF-CEM leukemia

Measured: growth

O=c1cc(CNc2cc(F)cc(F)c2)c2ccc(I)cc2[nH]1
inactive: [1] 39.2% | [2] 44% | [3] 51.7% | [4] 39.7% | [5] 53.3% | [6] 36.3% | [7] 26.6% | [9] 28.1%
active: [8] 3.87%

O=C(/C=C/c1cn(-c2ccccc2)nc1-c1ccccc1)CCC(=O)NO
inactive: [1] 99% | [2] 111% | [3] 102% | [4] 87.7% | [5] 104% | [6] 106% | [7] 94.5% | [8] 105% | [10] 93.2% | [9] 79.9%

O=c1cc(CP(=O)(O)O)c2cc(O)c(-c3ccccc3)cc2o1
inactive: [1] 107% | [2] 89% | [3] 98.2% | [4] 88.2% | [5] 106% | [6] 98.4% | [7] 93% | [8] 109% | [10] 93.6% | [9] 99.2%

C[N+]1=C(/C=C/c2ccccc2Cl)C(C)(C)c2ccccc21
inactive: [1] 109% | [2] 96.9% | [3] 103% | [4] 71.5% | [5] 114% | [6] 110% | [7] 89% | [8] 87.1% | [9] 70.3%

CC/C(=C(\c1ccc(Cl)cc1)c1ccc(OCCN2CCCCC2)cc1)c1ccc(O)cc1
active: [9] -5.41%
inactive: [1] 57.2% | [2] 68% | [3] 62.5% | [4] 38.4% | [5] 68.5% | [6] 60.4% | [7] 62.3% | [8] 87.2%

COc1ccc(CN2C(=O)OC(C)(COC(C)=O)C2=O)cc1 (stereo unspecified)
inactive: [1] 111% | [2] 107% | [3] 99.8% | [4] 95% | [5] 104% | [6] 102% | [7] 94.8% | [8] 103% | [9] 95.6%

CN(C)/C(N)=N/N=C(\c1ccccc1)c1ccccn1
inactive: [1] 106% | [2] 112% | [3] 99.4% | [4] 83.6% | [5] 94.6% | [6] 95.7% | [7] 97.1% | [8] 105% | [9] 91.5%

CN(C)c1ccc(/C=C2\C=C(c3nc4ccccc4s3)OC2=O)cc1
inactive: [1] 107% | [2] 94% | [3] 97.1% | [4] 73.4% | [5] 118% | [6] 92.2% | [7] 76% | [8] 112% | [9] 94.8%

O=C(/C=C/c1ccccc1)N(C1CCCCC1)C1CCCCC1
inactive: [1] 82.9% | [2] 85.1% | [3] 97.3% | [4] 97% | [5] 112% | [6] 86% | [7] 66.8% | [8] 93.4% | [9] 92.1%

CN1C(=O)N2CN3CCCN(C3)CN3C(=S)NC1C23 (stereo unspecified)
inactive: [1] 108% | [2] 104% | [3] 97.7% | [5] 108% | [6] 118% | [7] 98% | [8] 98.9% | [10] 90.2% | [9] 111%

Nc1c(Br)cc2c(c1Br)Cc1cc([N+](=O)[O-])ccc1-2
inactive: [1] 109% | [2] 55.3% | [3] 101% | [4] 79.1% | [5] 90.6% | [6] 93.2% | [7] 98% | [8] 114% | [9] 83.4%

CN1CCN(Cc2ccc(NC(=O)c3cncc(C#Cc4cnc(N)cc4C#N)c3)cc2C(F)(F)F)CC1
active: [1] -65.9% | [7] -9.35% | [8] -8.99% | [10] 6.94% | [9] 4.83%
inactive: [2] 34.3% | [3] 13.5% | [5] 19.4% | [6] 10.3%

CC1(C)CC(=O)C2=C(C1)C(c1ccc(Cl)cc1)n1ncc(C#N)c1N2 (stereo unspecified)
inactive: [1] 103% | [2] 92.8% | [3] 90.9% | [5] 107% | [6] 93.2% | [7] 90.3% | [8] 103% | [9] 98.1%

COC(=O)c1c(C)nc(C)c2c1C(=O)C=C(NCc1ccccc1)C2=O
inactive: [1] 72.8% | [2] 71.5% | [3] 88.6% | [5] 119% | [6] 76% | [7] 81.5% | [8] 124% | [10] 89.1% | [9] 75.9%

CCCCCCCCCCCCCCCCCCOc1ccccc1CC(=O)NCC[N+](C)(C)C
inactive: [1] 68.8% | [2] 89.3% | [3] 23.5% | [6] 78.3% | [7] 18.7% | [8] 65.6% | [9] 17.1%
active: [5] -21.4% | [10] -5.38%
